# Assays:
# Assay in all cases: DAPPL (digital affinity profiling via proximity ligation, sequencing); 10 mM Tris-HCl pH 7.5, 50 mM NaCl, 1 mM DTT, 4% glycerol, room temperature, 30 min; GST-TFs on glutathione beads, 16-mer random dsDNA library, 0.1% formaldehyde crosslink after washing; high values mean tight binding
# FLI1 = molecular target: T1, FLI1 (Homo sapiens, UniProt Q01543 1-452); settings: protein: recombinant; tags: N-terminal GST; dsDNA, one strand shown
# T1 sequence: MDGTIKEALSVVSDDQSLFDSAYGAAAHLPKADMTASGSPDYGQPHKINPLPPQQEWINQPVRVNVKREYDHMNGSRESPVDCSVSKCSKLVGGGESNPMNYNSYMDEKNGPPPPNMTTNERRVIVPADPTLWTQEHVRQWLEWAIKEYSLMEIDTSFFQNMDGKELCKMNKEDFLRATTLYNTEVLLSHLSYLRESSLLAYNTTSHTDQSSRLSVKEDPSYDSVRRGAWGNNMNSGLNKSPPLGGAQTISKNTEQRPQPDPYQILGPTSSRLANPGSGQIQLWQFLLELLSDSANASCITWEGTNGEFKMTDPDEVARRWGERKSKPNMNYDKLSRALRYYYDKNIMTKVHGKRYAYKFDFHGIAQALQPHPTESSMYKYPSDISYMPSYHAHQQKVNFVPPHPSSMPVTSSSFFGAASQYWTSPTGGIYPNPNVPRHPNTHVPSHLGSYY
# How it was run: (§1)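 Binding signal is defined as a hexamer's read frequency for one factor over its frequency for the tag-only sample. To obtain reads, GST-fused human transcription factors were expressed in yeast, captured on glutathione beads, barcoded with DNA and pooled with that sample. Pools met 200 nmole of a 16-mer random double-stranded DNA library in Tris/NaCl/DTT/glycerol buffer for 30 min at room temperature before washing, 0.1% formaldehyde crosslinking, proximity ligation (BsaI/T4 ligase, 1 h, 37 °C), PCR and Illumina NextSeq500 sequencing.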
# ELK1 = molecular target: T2, ELK1 (Homo sapiens, UniProt P19419 1-428); settings: protein: recombinant; tags: N-terminal GST; dsDNA, one strand shown
# T2 sequence: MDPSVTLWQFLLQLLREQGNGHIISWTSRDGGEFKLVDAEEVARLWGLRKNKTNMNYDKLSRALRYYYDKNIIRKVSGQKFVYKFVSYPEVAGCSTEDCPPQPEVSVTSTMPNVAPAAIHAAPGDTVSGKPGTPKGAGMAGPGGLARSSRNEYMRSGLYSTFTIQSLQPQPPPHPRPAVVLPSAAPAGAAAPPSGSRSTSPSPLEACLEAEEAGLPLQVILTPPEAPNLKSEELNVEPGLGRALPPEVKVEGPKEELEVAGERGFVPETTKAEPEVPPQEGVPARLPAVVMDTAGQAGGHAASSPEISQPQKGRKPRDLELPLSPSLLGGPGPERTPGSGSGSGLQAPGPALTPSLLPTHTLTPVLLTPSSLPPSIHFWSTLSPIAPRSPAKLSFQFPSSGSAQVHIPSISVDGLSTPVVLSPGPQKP
# How it was run: as §1
# GABPA = molecular target: T3, GABPA (Homo sapiens, UniProt Q06546 1-454); settings: protein: recombinant; tags: N-terminal GST; dsDNA, one strand shown
# T3 sequence: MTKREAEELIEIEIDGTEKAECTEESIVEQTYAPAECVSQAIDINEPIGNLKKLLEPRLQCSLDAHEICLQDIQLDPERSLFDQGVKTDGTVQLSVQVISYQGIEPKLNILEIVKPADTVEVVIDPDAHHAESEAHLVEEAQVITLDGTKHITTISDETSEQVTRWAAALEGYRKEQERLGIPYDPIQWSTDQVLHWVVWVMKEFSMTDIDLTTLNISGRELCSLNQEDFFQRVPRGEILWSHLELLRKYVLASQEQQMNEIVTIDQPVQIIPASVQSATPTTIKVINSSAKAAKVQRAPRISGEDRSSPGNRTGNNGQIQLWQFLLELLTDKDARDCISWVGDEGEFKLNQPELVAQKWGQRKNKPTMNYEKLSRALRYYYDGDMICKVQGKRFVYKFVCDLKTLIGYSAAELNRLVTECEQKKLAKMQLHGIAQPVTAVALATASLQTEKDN
# How it was run: as §1
# ERG = molecular target: T4, ERG (Homo sapiens, UniProt P11308 1-479); settings: protein: recombinant; tags: N-terminal GST; dsDNA, one strand shown
# T4 sequence: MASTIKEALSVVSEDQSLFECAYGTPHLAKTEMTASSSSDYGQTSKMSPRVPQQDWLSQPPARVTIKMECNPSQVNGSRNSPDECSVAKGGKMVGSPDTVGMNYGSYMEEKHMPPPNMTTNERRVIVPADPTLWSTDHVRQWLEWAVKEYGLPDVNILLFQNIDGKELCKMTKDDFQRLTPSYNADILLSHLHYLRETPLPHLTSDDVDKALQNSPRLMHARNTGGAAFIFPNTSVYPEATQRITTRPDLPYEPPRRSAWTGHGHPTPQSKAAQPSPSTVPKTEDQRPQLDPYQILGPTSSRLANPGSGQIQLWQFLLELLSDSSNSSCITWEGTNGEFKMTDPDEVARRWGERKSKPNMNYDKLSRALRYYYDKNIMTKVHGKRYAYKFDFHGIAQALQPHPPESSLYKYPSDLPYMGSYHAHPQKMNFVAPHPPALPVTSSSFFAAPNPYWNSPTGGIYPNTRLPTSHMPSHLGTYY
# How it was run: as §1
# ELF1 = ELF1 (Homo sapiens, UniProt P32519 1-619); settings: protein: recombinant; tags: N-terminal GST; dsDNA, one strand shown
# How it was run: as §1
# EHF = molecular target: T5, EHF (Homo sapiens, UniProt Q9NZC4 1-300); settings: protein: recombinant; tags: N-terminal GST; dsDNA, one strand shown
# T5 sequence: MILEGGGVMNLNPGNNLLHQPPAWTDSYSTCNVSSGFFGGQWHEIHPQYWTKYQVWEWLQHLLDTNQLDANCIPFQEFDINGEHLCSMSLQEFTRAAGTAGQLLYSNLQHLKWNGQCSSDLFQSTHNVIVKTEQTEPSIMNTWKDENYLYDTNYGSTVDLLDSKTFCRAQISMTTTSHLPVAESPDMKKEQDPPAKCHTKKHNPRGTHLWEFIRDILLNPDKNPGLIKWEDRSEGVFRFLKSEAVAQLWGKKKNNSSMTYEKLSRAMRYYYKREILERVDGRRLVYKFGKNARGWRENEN
# How it was run: as §1
# ELK3 = molecular target: T6, ELK3 (Homo sapiens, UniProt P41970 1-407); settings: protein: recombinant; tags: N-terminal GST; dsDNA, one strand shown
# T6 sequence: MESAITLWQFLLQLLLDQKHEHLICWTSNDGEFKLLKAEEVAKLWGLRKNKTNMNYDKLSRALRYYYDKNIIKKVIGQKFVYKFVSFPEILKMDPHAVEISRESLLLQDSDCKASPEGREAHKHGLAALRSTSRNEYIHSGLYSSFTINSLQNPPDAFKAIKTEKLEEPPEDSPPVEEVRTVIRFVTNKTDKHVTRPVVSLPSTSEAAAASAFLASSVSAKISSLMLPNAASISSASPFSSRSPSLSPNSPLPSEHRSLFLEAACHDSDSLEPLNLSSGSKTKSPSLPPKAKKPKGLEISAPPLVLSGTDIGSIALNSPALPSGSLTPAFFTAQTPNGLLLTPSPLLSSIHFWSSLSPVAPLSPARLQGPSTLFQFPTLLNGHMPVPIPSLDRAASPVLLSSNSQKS
# How it was run: as §1
# FEV = molecular target: T7, FEV (Homo sapiens, UniProt Q99581 1-238); settings: protein: recombinant; tags: N-terminal GST; dsDNA, one strand shown
# T7 sequence: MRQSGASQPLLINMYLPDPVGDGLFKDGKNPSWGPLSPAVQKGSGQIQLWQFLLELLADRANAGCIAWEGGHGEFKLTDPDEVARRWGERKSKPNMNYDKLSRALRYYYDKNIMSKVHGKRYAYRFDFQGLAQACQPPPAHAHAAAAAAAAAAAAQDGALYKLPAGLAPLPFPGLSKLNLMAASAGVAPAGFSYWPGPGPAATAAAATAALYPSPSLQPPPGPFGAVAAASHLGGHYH
# How it was run: as §1
# ETV5 = ETV5 (Homo sapiens, UniProt P41161 1-510); settings: protein: recombinant; tags: N-terminal GST; dsDNA, one strand shown
# How it was run: as §1
# HSF1 = HSF1 (Homo sapiens, UniProt Q00613 1-529); settings: protein: recombinant; tags: N-terminal GST; chain copies: 3; dsDNA, one strand shown
# How it was run: as §1
# SPIC = molecular target: T8, SPIC (Homo sapiens, UniProt Q8N5J4 1-248); settings: protein: recombinant; tags: N-terminal GST; dsDNA, one strand shown
# T8 sequence: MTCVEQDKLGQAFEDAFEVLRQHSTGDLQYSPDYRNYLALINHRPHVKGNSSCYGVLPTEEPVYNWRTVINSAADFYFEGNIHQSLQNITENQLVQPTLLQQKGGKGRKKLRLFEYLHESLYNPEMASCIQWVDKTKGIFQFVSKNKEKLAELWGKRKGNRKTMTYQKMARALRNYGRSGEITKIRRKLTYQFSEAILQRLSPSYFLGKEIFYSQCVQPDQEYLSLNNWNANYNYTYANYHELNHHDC
# How it was run: as §1
# ELF4 = ELF4 (Homo sapiens, UniProt Q99607 1-663); settings: protein: recombinant; tags: N-terminal GST; dsDNA, one strand shown
# How it was run: as §1
# ELK4 = molecular target: T9, ELK4 (Homo sapiens, UniProt P28324-2 1-405); settings: protein: recombinant; tags: N-terminal GST; dsDNA, one strand shown
# T9 sequence: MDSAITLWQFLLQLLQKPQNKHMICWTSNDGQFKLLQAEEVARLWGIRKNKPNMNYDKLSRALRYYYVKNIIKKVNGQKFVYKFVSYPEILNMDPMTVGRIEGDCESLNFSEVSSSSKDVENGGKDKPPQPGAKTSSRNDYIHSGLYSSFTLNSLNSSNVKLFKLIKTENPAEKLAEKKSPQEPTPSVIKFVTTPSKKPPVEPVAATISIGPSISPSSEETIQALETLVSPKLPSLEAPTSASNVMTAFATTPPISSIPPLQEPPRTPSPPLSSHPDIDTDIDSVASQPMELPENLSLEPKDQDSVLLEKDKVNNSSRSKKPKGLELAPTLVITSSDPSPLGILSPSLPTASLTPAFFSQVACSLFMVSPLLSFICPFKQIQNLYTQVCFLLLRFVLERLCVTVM
# How it was run: as §1
# ETV2 = molecular target: T10, ETV2 (Homo sapiens, UniProt O00321 1-342); settings: protein: recombinant; tags: N-terminal GST; dsDNA, one strand shown
# T10 sequence: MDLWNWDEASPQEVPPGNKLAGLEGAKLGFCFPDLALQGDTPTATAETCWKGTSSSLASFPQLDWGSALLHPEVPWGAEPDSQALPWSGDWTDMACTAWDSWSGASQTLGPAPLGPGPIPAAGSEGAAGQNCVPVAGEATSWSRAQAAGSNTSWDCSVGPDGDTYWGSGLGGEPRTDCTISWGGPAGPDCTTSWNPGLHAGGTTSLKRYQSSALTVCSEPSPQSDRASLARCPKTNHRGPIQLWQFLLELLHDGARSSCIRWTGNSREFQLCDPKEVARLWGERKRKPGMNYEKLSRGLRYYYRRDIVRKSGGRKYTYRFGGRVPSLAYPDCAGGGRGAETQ
# How it was run: as §1
# ELF3 = molecular target: T11, ELF3 (Homo sapiens, UniProt P78545 1-371); settings: protein: recombinant; tags: N-terminal GST; dsDNA, one strand shown
# T11 sequence: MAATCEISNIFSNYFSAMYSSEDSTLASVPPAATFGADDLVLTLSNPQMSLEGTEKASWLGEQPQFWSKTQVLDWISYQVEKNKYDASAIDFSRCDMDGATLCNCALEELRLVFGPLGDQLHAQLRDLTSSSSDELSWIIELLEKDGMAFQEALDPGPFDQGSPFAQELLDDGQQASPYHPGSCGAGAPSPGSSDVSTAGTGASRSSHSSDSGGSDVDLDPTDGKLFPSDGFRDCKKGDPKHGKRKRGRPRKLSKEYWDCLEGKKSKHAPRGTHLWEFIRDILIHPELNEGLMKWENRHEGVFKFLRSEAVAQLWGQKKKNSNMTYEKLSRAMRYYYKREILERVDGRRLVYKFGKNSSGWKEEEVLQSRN
# How it was run: as §1
# ETV1 = ETV1 (Homo sapiens, UniProt P50549 1-477); settings: protein: recombinant; tags: N-terminal GST; dsDNA, one strand shown
# How it was run: as §1
# Chain of ELF4 (Q99607 whole entry): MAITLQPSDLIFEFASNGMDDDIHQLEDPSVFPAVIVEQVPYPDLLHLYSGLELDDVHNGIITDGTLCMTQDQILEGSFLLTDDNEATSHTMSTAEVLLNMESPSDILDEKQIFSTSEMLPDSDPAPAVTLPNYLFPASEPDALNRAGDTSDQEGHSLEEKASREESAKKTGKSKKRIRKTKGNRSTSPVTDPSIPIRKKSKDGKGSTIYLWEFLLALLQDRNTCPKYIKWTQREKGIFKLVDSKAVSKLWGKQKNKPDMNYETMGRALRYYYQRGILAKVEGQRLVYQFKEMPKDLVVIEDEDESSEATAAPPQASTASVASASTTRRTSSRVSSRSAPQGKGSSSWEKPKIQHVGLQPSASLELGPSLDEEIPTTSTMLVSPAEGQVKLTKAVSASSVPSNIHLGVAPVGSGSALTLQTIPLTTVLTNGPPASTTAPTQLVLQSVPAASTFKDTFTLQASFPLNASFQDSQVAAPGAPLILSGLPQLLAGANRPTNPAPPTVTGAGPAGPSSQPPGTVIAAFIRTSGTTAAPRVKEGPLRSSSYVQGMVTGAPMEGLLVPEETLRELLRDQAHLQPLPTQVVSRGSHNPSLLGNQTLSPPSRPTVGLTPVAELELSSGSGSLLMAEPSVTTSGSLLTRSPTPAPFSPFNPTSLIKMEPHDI
# Chain of HSF1 (Q00613 whole entry): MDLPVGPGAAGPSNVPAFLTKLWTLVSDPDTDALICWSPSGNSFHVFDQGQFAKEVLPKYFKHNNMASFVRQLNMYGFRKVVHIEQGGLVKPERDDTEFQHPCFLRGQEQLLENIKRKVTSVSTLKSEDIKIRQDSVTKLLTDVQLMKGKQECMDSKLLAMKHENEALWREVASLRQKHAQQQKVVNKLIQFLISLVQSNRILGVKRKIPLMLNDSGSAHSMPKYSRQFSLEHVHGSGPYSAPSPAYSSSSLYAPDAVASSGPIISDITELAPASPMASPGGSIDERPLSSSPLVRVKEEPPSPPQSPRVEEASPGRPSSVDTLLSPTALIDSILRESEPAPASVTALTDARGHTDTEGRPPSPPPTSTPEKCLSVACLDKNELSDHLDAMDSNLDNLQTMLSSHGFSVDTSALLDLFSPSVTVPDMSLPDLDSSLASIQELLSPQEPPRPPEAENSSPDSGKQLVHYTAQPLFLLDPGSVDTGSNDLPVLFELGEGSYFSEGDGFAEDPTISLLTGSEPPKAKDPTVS
# Chain of ETV1 (P50549 whole entry): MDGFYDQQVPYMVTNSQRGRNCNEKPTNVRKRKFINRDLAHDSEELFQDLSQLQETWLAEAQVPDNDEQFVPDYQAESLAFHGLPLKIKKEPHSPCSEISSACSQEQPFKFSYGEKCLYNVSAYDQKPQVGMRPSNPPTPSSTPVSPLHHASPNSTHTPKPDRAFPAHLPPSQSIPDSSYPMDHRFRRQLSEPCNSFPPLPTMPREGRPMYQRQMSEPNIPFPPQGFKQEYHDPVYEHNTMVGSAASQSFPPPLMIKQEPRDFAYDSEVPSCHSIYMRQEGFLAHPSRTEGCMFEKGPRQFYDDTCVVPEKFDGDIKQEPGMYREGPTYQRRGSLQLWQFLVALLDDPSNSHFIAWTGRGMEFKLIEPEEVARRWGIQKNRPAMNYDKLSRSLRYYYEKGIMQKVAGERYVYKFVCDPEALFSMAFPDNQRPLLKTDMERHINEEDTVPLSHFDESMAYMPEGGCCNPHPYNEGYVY
# Chain of ETV5 (P41161 whole entry): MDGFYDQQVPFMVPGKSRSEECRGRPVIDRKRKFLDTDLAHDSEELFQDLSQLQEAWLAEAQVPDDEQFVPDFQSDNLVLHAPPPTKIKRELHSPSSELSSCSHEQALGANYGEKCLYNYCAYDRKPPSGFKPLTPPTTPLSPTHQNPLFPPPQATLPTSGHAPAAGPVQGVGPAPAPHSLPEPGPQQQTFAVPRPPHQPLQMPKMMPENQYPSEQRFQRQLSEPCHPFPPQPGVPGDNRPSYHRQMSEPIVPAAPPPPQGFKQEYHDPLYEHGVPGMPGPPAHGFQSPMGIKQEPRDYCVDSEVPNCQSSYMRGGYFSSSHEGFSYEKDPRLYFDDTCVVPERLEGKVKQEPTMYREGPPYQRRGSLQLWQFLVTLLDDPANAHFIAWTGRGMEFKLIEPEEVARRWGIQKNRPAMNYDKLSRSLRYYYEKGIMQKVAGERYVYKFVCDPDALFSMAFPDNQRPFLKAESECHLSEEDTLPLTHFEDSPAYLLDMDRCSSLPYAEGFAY
# Chain of ELF1 (P32519 whole entry): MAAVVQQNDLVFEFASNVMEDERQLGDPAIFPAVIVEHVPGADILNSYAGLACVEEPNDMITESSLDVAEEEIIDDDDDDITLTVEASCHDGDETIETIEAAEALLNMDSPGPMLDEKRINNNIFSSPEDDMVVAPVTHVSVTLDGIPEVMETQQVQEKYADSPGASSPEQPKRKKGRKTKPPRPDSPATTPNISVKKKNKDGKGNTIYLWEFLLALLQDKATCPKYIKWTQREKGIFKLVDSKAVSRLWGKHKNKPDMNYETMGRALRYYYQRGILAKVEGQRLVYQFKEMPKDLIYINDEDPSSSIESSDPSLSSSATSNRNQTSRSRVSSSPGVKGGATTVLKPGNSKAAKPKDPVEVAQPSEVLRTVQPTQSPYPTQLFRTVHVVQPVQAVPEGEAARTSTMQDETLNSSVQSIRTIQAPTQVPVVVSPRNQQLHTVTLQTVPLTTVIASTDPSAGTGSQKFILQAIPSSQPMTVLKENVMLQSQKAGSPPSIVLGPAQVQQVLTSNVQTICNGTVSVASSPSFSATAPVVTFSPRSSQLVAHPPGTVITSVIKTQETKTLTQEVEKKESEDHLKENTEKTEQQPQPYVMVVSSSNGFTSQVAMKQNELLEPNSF
sequence,measurement,setting,value
CACCGA,binding signal,FLI1,"1.01 fold enrichment (6-mer frequency, TF over GST control)"
same,binding signal,ELK1,"1.01 fold enrichment (6-mer frequency, TF over GST control)"
same,binding signal,GABPA,"1.08 fold enrichment (6-mer frequency, TF over GST control)"
same,binding signal,ERG,"1.08 fold enrichment (6-mer frequency, TF over GST control)"
same,binding signal,ELF1,"1.11 fold enrichment (6-mer frequency, TF over GST control)"
same,binding signal,EHF,"1.08 fold enrichment (6-mer frequency, TF over GST control)"
same,binding signal,ELK3,"1 fold enrichment (6-mer frequency, TF over GST control)"
same,binding signal,FEV,"1.1 fold enrichment (6-mer frequency, TF over GST control)"
same,binding signal,ETV5,"1.1 fold enrichment (6-mer frequency, TF over GST control)"
same,binding signal,HSF1,"1.06 fold enrichment (6-mer frequency, TF over GST control)"
same,binding signal,SPIC,"1.05 fold enrichment (6-mer frequency, TF over GST control)"
same,binding signal,ELF4,"1.08 fold enrichment (6-mer frequency, TF over GST control)"
same,binding signal,ELK4,"1.13 fold enrichment (6-mer frequency, TF over GST control)"
same,binding signal,ETV2,"1.1 fold enrichment (6-mer frequency, TF over GST control)"
same,binding signal,ELF3,"1.04 fold enrichment (6-mer frequency, TF over GST control)"
same,binding signal,ETV1,"1.1 fold enrichment (6-mer frequency, TF over GST control)"
